# Reference: PubChem BioAssay AID652176 (Sanford-Burnham Center for Chemical Genomics, 2013)
# In all, about 2,400 compounds went through this assay and about 25 (1%) were called active. The list is a sample of the results. Unmarked numbers belong to inactive results.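 The calls were made as follows: active = replicate-average signal at least 3 plate SD below neutral wells, shown as high inhibition, flagging enzyme-inhibiting false positives; inactive = the rest.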
# Test system: Beta-galactosidase (Escherichia coli), counter-screen for EBI2 antagonists
# Assay: E. coli beta-galactosidase enzyme inhibition, confirmation, counter-screen for EBI2 antagonist project, biochemical, luminescence, single concentration (AID 652176);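 also: 0% = DMSO wells with enzyme and 100% = wells lacking enzyme; higher means stronger loss of beta-gal luminescence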
# Conditions: purified beta-galactosidase, luminescent Galacton Star, 15 min; at 5 µM; stronger effect = higher value
row,SMILES,inhibition [%]
1,O=C(c1cc2cc(F)ccc2[nH]1)N1CCN(c2ccc(F)cc2)CC1,1.06
2,COc1ccccc1N1CCN(C(=O)c2cc(-c3ccc(Br)cc3)on2)CC1,9.03
3,O=C(CSc1ccccc1)Nc1cc(Cl)ccc1Oc1ccccc1,-9.14
4,O=C(COc1ccc2c(c1)CCC2)N1CCN(c2ccc(F)cc2)CC1,-10.9
5,COc1ccc(OC)c(C(=O)c2coc3ccc(O)c(CN4CCOCC4)c23)c1,3.81
6,CC(=O)/C(=N\Nc1ccc(Cl)cc1Cl)Sc1cccc2cccnc12,-5.07
7,Cc1cc(C)c2c(=O)n3c(nc2c1)C(CC(C)C)NC(=O)c1cc2ccccc2cc1-3 (stereo unspecified),7.36
8,O=C(CCNS(=O)(=O)c1ccccc1)NCCSc1ccc(Br)cc1,-8.38
9,O=C(NCCCc1ccccc1)C1CCC(=O)N(CCc2ccc(Cl)cc2)C1 (stereo unspecified),1.78
10,O=C(COc1ccc(Cl)cc1)N1CCN(S(=O)(=O)c2ccc(Cl)cc2)CC1,6
11,Cc1ccc2oc(=O)c3cnn(CC(=O)N(Cc4ccco4)C4CCCCC4)c3c2c1,-17.5
12,CCCCC(=O)N(C)c1c(CC)nc2c(OCc3ccc(Cl)cc3Cl)cccn12,-8.17
13,O=C(NNC(=O)c1ccc2ccccc2c1)c1ccc(Cl)cc1,7.62
14,CC1CCc2sc3nc(N4CCN(CCO)CC4)n4ncnc4c3c2C1 (stereo unspecified),-1.4
15,CC(C)Cc1ccc(-c2cc3nc(NCc4cccc(Cl)c4)ccn3n2)cc1,-21.1
16,COc1ccc(OCC(=O)N2CCN(C(=O)COc3ccccc3)CC2)cc1,-7.53
17,Cc1ccc(O/C=C2\OC(=O)c3ccccc32)cc1,-6.52
18,COc1ccc(NC(=O)N2CCC(Cc3ccccc3)CC2)cc1,-4.45
19,COc1ccc(Nc2cc(Sc3ccc(OC)cc3)ncn2)cc1,8.03

row,SMILES,inhibition [%]
1,CCOC(=O)N1CCN(C(=O)CSc2ccc(Cl)cc2)CC1,5.7
2,COc1ccc(C(C(=O)NC2CCCCC2)N(C(=O)c2snc(C(N)=O)c2N)c2ccccc2OC)cc1 (stereo unspecified),1.73
3,COc1ccccc1N1CCN(C(=O)c2cc(=O)c3cc(C)ccc3o2)CC1,2.71
4,Cc1cccc(N=C2NC(=O)/C(=C/c3cn(C)c4ccccc34)S2)c1,8.09
5,O=C(NCCNc1ccc([N+](=O)[O-])cc1)c1cccc2c(Br)cccc12,3.17
6,Cc1cccc(NC(=O)CN2CCN(C(=O)C3CCN(C(=O)/C=C/c4ccccc4)CC3)CC2)c1C,-13.5
7,COc1ccc(OCC(=O)N2CCN(C(=O)c3cccs3)CC2)cc1,8.51
8,COc1cccc(-c2cc(C(=O)N3CCN(c4ccccc4OC)CC3)no2)c1,5.78
9,COc1ccc(-c2nc(N)ncc2-c2ccc(Cl)cc2)c(O)c1,5.17
10,Cc1ccc(OCCNC(=O)CCNS(=O)(=O)c2ccc(Br)cc2)cc1,-13
11,COc1ccc(-c2cc(NC=O)c3ncc(-c4cccc(C(=O)N(C)C)c4)n3c2)c(OC)c1,-10.8
12,Cc1cccc(C)c1-n1nnnc1C(CCc1ccccc1)N1CCN(C/C=C/c2ccccc2)CC1 (stereo unspecified),-14.6
13,Cc1ccc(-n2ncc3c(=O)n(-c4ccc(C)c(C)c4)c(-c4ccco4)nc32)cc1,-11.1
14,CCN1CCN(C(=O)CSc2ccc(C)cc2)CC1,-12.6
15,Cc1ccc(S(=O)(=O)NCCNC(C)c2ccc(Br)cc2)cc1 (stereo unspecified),4.8
16,O=C(/C=C/c1cccc(C(F)(F)F)c1)N1CCN(c2ccccn2)CC1,-8.93
17,N#Cc1ccc(C(c2nnnn2CCc2ccccc2)N2CCCCCC2)cc1 (stereo unspecified),7.67
18,CCC(c1nnc(SCC(=O)NNC(=O)c2ccccc2)n1Cc1ccccc1)N(C)C (stereo unspecified),-17.6
19,CC(=O)c1nn(-c2ccc(C)cc2)cc1C(=O)c1cccc(Br)c1,-0.17

row,SMILES,inhibition [%]
1,Cc1ccc(S(=O)(=O)N2CCN(C(=O)CSc3cc(C)ccc3C)CC2)c(C)c1,2.31
2,COc1ccc(-c2cn(-c3ccc(OC)cc3)c(=S)[nH]2)cc1,3.97
3,Cc1cccc(N2CCN(C(=O)c3cc4c(=O)[nH]c5ccccc5c4n3C)CC2)c1C,5.01
4,Cc1ccc(S(=O)(=O)N2CCN(CC(=O)N/N=C/c3ccc(Br)s3)CC2)cc1,3.3
5,CN(Cc1ccc(F)cc1)C(=O)COc1ccc2ccccc2c1,3.08
6,O=C(C(c1ccccc1)c1ccccc1)N1CCN(CC(O)COc2ccccc2)CC1 (stereo unspecified),-10
7,Cc1ccc2oc(=O)c3cnn(CC(=O)N4CCCCCC4)c3c2c1,6.6
8,Cc1cc(Cl)c2oc(C(=O)N3CCC(O)(c4ccccc4)CC3)c(C)c2c1,-14
9,COc1ccc(CNC(=O)CN(c2ccc(OC)c(Cl)c2)S(=O)(=O)c2ccc(C)cc2)cc1,-10.2
10,CC(C)Cn1c(N2CCN(C(=O)/C=C/c3ccccc3)CC2)nc2ccccc21,-6.12
11,CC1(Cc2ccccc2C#N)C(=O)Nc2ccc(-c3ccc4[nH]ccc4c3)cc21 (stereo unspecified),-12.8
12,Cc1ccc(OCC(=O)N2CCN(C(=O)c3cccnc3)CC2)cc1,-9.4
13,Cc1cc(C)cc(Oc2nc3c(C)cccn3c(=O)c2/C=C(\C#N)C(=O)NC2CCS(=O)(=O)C2)c1 (stereo unspecified),-6.32
14,CN1CCc2ccccc2C1Cc1ccccc1NC(=O)c1sc2ccccc2c1Cl (stereo unspecified),-9.49
15,Cc1ccc(OCC(=O)N2CCN(S(=O)(=O)c3ccc(Cl)s3)CC2)cc1C,0.1
16,COc1ccccc1CCNC(=O)C1CCN(C(=O)/C=C/c2ccccc2)CC1,6.37
17,COc1cc(/C=C(\C#N)C(=O)Nc2ccc3ccccc3c2)c([N+](=O)[O-])cc1OC,-8.92
18,O=C(Nc1ccc(S(=O)(=O)N2CCCCC2)cc1)C1CC(=O)N(c2ccc(F)cc2)C1 (stereo unspecified),10.2
